Bioassay records as filed in PubChem BioAssay.
Sampled rows, rich in hits. Any-hit rate of the full collection: about 6.9%.
M1 antagonist: antagonists of rat M1 muscarinic receptor | P08482 | CHO-M1 cells, Fluo-4 calcium, ACh EC80 antagonist mode; hits give low values | B-score at 10 µM | actives 3.4% (n = 64,000);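 active = calcium fluorescence response, raw or row-and-column corrected B-score, differing from the plate sample mean either way at a set confidence level, mostly lower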
HER2 expr 66K: lowers expression of human Her2 kinase | P04626 | SKBR-3 HER2 protein level, AlphaScreen, 18-24 h; hits give low values | HER2 level % of control, % at 10 µM | actives 0.69% (n = 65,000) | AID 645;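 active = HER2 level under 5% of the carrier-only control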;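 note: lower value means stronger loss of Her2 protein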
FXIIa mix inh: inhibitors of human coagulation factor XIIa, pooled mixtures | purified FXIIa, fluorogenic substrate | inhibition, % at 5 µM | actives 0.2% (n = 62,000) | AID 684
FXIa mix inh: factor XIa (human) inhibition, mixture screen; P03951; purified FXIa, fluorogenic substrate, pooled mixtures; inhibition, % at 5 µM; actives 0.19% (n = 62,000); AID 680;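 note: each value is inhibition by a whole ten-compound pool holding the compound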
JNK3 blocker: blocks human JNK3 kinase activity; P53779; purified JNK3 kinase activity, HTS; inhibition, % at 8 µM; actives 0.61% (n = 60,000); AID 746; in the data active = inhibition above about 17%
Target sequence (P53779 whole entry, looked up): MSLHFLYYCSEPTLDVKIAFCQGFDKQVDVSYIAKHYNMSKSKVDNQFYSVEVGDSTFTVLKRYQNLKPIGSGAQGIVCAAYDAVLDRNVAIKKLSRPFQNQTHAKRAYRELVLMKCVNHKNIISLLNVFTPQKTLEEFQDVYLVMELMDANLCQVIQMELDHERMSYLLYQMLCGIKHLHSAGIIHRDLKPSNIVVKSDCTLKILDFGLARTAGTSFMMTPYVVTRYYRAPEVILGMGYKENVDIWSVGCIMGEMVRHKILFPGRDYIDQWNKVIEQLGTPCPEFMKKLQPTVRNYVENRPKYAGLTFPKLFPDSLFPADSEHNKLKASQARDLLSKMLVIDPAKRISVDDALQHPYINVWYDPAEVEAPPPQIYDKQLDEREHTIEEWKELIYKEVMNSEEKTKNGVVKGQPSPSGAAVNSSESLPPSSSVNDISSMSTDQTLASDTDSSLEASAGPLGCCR
M1 ag: activates the M1 muscarinic receptor | CHO-M1 cells, Fluo-4 calcium fluorescence, agonist mode; hits give high values | B-score at 10 µM | actives 3% (n = 64,000);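 active = fluorescence rise, raw or as B-score row- and column-corrected plate score, outside the 99.7% band of its plate's samples, either direction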
Numbers stand for hits; i = inactive; nt = not tested or not shown. Cut-off read from the data, not from the text of the source, unless noted: active = inhibition above about 20% (passing the limit was not always enough); inactive = the rest.

SMILES	M1 antagonist	HER2 expr 66K	FXIIa mix inh	FXIa mix inh	JNK3 blocker	M1 ag
COc1ccc(OC)c(NC2c3ccccc3C(=O)N2c2cccnc2)c1 (stereo not given)	i	i	i	i	i	i
CCOc1cc(NC(=O)c2cnccn2)c(OCC)cc1NC(=O)c1ccc(OC)cc1	i	i	i	i	i	i
Cc1cccc(NC(=O)C2CCCN(S(=O)(=O)c3cccc4cccnc34)C2)c1 (stereo not given)	i	i	i	i	i	i
CC1=C(C(=O)OCC2CCCO2)C(c2ccc(C)o2)C2=C(CC(c3ccc(N(C)C)cc3)CC2=O)N1 (stereo not given)	i	i	i	i	i	5.6
O=C(COc1ccc(Cl)cc1)NCc1nnc(SCC(=O)N2CCCc3ccccc32)o1	i	i	i	i	nt	i
COc1cc2c(=O)n(Cc3ccco3)c(=O)n(CC(=O)c3ccc(Br)cc3)c2cc1OC	i	i	i	i	i	i
CCSC1(SCC)N=C(N)C2(C#N)C(c3ccc(OC)c(OC)c3OC)C12C#N (stereo not given)	i	3.5	i	i	i	i
Cc1oc2ccc(OCC(N)=O)cc2c1C(=O)OC(C)C	i	i	i	i	32	i
Cc1cc(C)n(-c2ncnc3sc4c(c23)CCCC4)n1	i	i	i	i	i	i
CC[C@@H](C)[C@H](NC(=O)OC(C)(C)C)c1nnc(S(=O)(=O)Cc2cc(C)ccc2C)o1	i	-13	i	i	i	i
COc1ccc(/C=N/n2c(N)nc3ccccc32)cc1OC	nt	i	i	i	48	nt
CCSc1nnc(NC(=O)NC(CC)(C(F)(F)F)C(F)(F)F)s1	-1.4	i	nt	nt	i	5
CC1(C)NC(=O)N(CC(O)COC2CCCCC2)C1=O (stereo not given)	i	i	20	i	i	i
O=C(c1n[nH]c(=O)c2ccccc12)N1CCN(c2ccccc2)CC1	i	-20	i	i	i	i
O=C(O)c1cccc(NS(=O)(=O)c2ccc(Cl)c(C(=O)O)c2)c1	i	i	22	i	i	i
CCCCNC(=O)CN1C(=O)C(CC)Oc2ccc(Cl)cc21 (stereo not given)	i	i	20	i	i	i
CCCn1c(Nc2nc3ccccc3n2C)nc2ccccc21	nt	-22	i	i	i	nt
Cc1ccccc1CS(=O)(=O)c1nnc([C@H](CC(C)C)NC(=O)OC(C)(C)C)o1	i	-14	i	i	i	i
Cc1ccc(C)c(C(=O)COC(=O)c2ccc(Br)o2)c1	2.2	i	i	i	i	i
NC(=O)C1CCN(CC(=O)N2c3ccccc3CCc3ccccc32)CC1	i	i	30	i	i	i
O=c1nccc(NCc2ccco2)[nH]1	i	i	i	i	i	i
COCCNC(=O)C(C)OC(=O)c1cc2occc2n1C (stereo not given)	i	i	i	i	i	i
COc1ccc(S(=O)(=O)N2CCC(C(=O)NCc3ccccn3)CC2)cc1C	i	i	i	i	i	i
CCOC(=O)c1ccccc1NC(=O)c1ccc(Cl)c(S(=O)(=O)N2CCOCC2)c1	i	i	i	i	i	i
O=C(Cn1nnc(-c2cccc(C(F)(F)F)c2)n1)NC1CCCC1	i	i	i	i	i	i
SMILES	M1 antagonist	HER2 expr 66K	FXIIa mix inh	FXIa mix inh	JNK3 blocker	M1 ag
O=C(O)Cn1nnnc1-c1ccc(F)cc1	i	i	i	i	i	-2
Cc1ccc2cc(C#N)c(N3CCCC3)nc2c1C	i	i	i	i	i	i
COc1ccc2c(CC(=O)OCC(=O)c3ccc(F)cc3)coc2c1	i	i	i	i	i	i
CCN1C(=O)/C(=C/N2CC(C)CC(C)C2)SC1=S (stereo not given)	i	i	i	i	i	i
CCOc1ccc(-c2nc(CSc3nncs3)cs2)cc1OC	i	i	i	i	nt	i
CCn1c(SCC(=O)C(C)(C)C)nnc1-c1cnccn1	i	-19	i	i	i	i
CCOC(=O)c1c(NC(N)=O)sc(C)c1C	i	i	i	29	i	i
Cc1ccc(S(=O)(=O)Nc2cccc3ncccc23)s1	i	-5.5	i	i	i	i
CCOC(=O)N1CCC(n2c(=S)[nH]c3cc(OCC)c(OCC)cc3c2=O)CC1	i	0.2	i	i	nt	i
CC(=O)c1c(C)[nH]c(C(=O)CSc2nc3ccccc3c(=O)n2CCCN2CCOCC2)c1C	i	i	i	i	i	i
Clc1ccc2nc(NC3=NCN(CCN4CCOCC4)CN3)nc(-c3ccccc3)c2c1	-15	i	i	i	i	i
CCCC(c1nnnn1C1CCCC1)N1CCN(c2ccccc2F)CC1 (stereo not given)	i	i	i	i	i	i
Cc1cccc2cc(CN(Cc3cccs3)C3(c4nnnn4C4CCCC4)CCCC3)c(=O)[nH]c12	i	i	i	i	i	i
C/C(Cl)=C\Cn1c(N2CCCCCC2)nc2c1c(=O)n(C)c(=O)n2C	i	i	i	i	i	i
Cc1ccc2[nH]c3c(c2c1)CCc1cn[nH]c1-3	i	i	i	i	43	i
CCCCC(=O)Nc1cccc(-c2nc3ncccc3o2)c1	i	i	i	i	i	i
O=C1CC(N2CCN(c3ccc(O)cc3)CC2)C(=O)N1Cc1cccs1 (stereo not given)	i	i	i	i	i	i
CCC(NC(=O)Nc1cc(OC)c(OC)c(OC)c1)(C(F)(F)F)C(F)(F)F	2.4	i	i	i	i	i
Cc1ccc(N2CC(C(=O)NCC3CCCO3)CC2=O)cc1Cl (stereo not given)	i	i	i	i	i	i
Cc1onc(-c2c(F)cccc2Cl)c1C(=O)NCc1ccco1	i	i	i	i	i	i
O=C(COc1ccccc1Cl)Nc1ccc2c(c1)OCCO2	i	i	i	i	i	i
COc1cc(C(=O)NCc2cn3ccccc3n2)cc(OC)c1OC	i	i	nt	nt	58	i
O=C(NCCN1CCN(c2ccccc2)CC1)c1cccn2c(=O)c3ccccc3nc12	i	i	i	i	nt	i
C=CCc1cccc2cc(C(=O)NC)c(=O)oc12	i	-18	i	i	i	i
COc1cc(CN2CCN(CCOCCO)CC2)cc(OC)c1OC	i	i	i	i	i	i
SMILES	M1 antagonist	HER2 expr 66K	FXIIa mix inh	FXIa mix inh	JNK3 blocker	M1 ag
CC1CN(c2oc(COc3ccc(Cl)cc3Cl)nc2C#N)CC(C)O1 (stereo not given)	i	-19	i	i	i	i
C=CCn1c(=O)c2c(nc3n2CCN3c2cccc(Cl)c2C)n(C)c1=O	i	i	i	i	i	i
O=C(CCN1C(=O)c2ccccc2C1=O)N1CCC(c2ccccc2)C1 (stereo not given)	i	i	i	i	i	i
Cc1nn2c(c1-c1ccccc1)NC1=C(C(=O)CCC1)C2c1cccnc1 (stereo not given)	i	i	i	i	i	i
COc1ccccc1-c1cc(C(F)(F)F)nc(N2CCOCC2)n1	i	i	i	22	nt	i
O=C(CCn1c(=O)sc2ccccc21)NCCN1CCOCC1	i	i	i	i	i	i
